# Sampled rows, rich in hits. Any-hit rate of the full collection: about 5.2%.
# esBAF inh: Bmi1 luciferase reporter increase in mESCs, primary screen, esBAF inhibitor project, mouse ES cells, Bmi1 luciferase knock-in, single point | reporter increase, % at 12.5 µM | 24 h; 100% = twice the neutral-well signal | 350,000 compounds, 2% hits; in the data active = activation above about 40%;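 note: 0% = median of the plate's neutral control wells and 100% = double that signal; a rise in the Bmi1 reporter signal indicates esBAF inhibition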
# SKN-1 block: suppressors of acrylamide-induced Pgst-4::GFP reporter in worms, primary screen, SKN-1 inhibitor project, whole organism, uHTS, GFP/RFP fluorescence ratio, strain VP596; C. elegans VP596 Pgst-4::GFP/RFP ratio, 24 h; inhibition, % at 21.8 µM; 360,000 compounds, 0.49% hits;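 active = interference check ratio from 0.5 to 1.5 plus GFP to RFP signal ratio inhibition reaching or exceeding a fixed threshold, cut at about 30% in these data, passing the limit was not always enough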
# SMARCA2 activ: SMARCA2 (BRM) function activators, primary screen, cell-based, luminescence, high throughput; MG213 cells, MMTV-luciferase reporter, dexamethasone, overnight; activation, % at 9.1 µM; 370,000 compounds, 1% hits; AID 652017, 2013; in the data active = activation above about 7.8%;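 note: 0% = vehicle wells and 100% = reference activator wells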
# NR3A LBD binder: binders of NR3A ligand-binding domain, primary screen, biophysical, differential scanning fluorimetry, uHTS; Glutamate receptor ionotropic, NMDA 3A (GRIN3A) ligand-binding domain; NR3A LBD differential scanning fluorimetry, Tm shift; 0% = protein alone, 100% = glycine-bound protein; Tm shift relative to glycine control, % at 25 µM; 340,000 compounds, 2.5% hits;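 active = melting temperature shift of at least 10% of the positive control shift, at one fixed dose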
# Vif imaging: HIV Vif self-association inhibitors, primary screen, imaging, HEK293T, single point; HEK293T cells, Vif self-association by quenched fluorescence, 24 h; inhibition, % at 7.49 µM; 340,000 compounds, 0.35% hits; AID 602346, 2012; in the data active = inhibition above about 50%, passing the limit was not always enough
# NadD inh: inhibitors of S. aureus NadD, primary screen, biochemical, colorimetric, uHTS | inhibition, % at 20 µM | purified NadD enzyme, colorimetric absorbance read-out | AID 602399, 2012 | 360,000 compounds, 0.78% hits | Nicotinate-nucleotide adenylyltransferase NadD (Staphylococcus aureus N315); in the data active = inhibition above about 26%
# SMARCA2 conf: SMARCA2 (BRM) function activators, confirmation, cell-based, luminescence, triplicate; shares compounds with SMARCA2 activ; MG213 cells, MMTV-luciferase with dexamethasone, overnight; MG213 cells expressing E1A, Rb sequestered; DMSO wells 0%, reference activator 100%; activation, % at 9.1 µM; 3,500 compounds, 30% hits; AID 652260, 2013;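 active = activation above its plate's cutoff, the mean activation of tested wells plus 3 SD, cut at about 7.9% in these data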
# GAL4-VP16 Luc: GAL4-VP16 luciferase reporter activation, counter-screen for SMARCA2 (BRM) activator project, cell-based, pG5luc, luminescence, high throughput; shares compounds with SMARCA2 activ; HEK293 GAL4-VP16 pG5luc reporter; scaled: DMSO wells 0%, SAHA wells 100%; activation, % at 9.1 µM; 3,500 compounds, 41% hits;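 active = activation above the solvent-only control well mean plus 3 SD, averaged across control plates, cut at about 5.2% in these data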
# * hit, by the source's call; . = not tested or not shown.
SMILES,esBAF inh,SKN-1 block,SMARCA2 activ,NR3A LBD binder,Vif imaging,NadD inh,SMARCA2 conf,GAL4-VP16 Luc
Cc1cc(C(=O)Nc2cccc3c2O[C@H](CN(C)S(=O)(=O)c2ccccc2)[C@H](C)CN([C@H](C)CO)C3=O)n(C)n1,-12,.,.,.,.,.,.,.
Cn1ccc(NC(=O)c2ccc(Cl)cc2Cl)n1,30,-3,8.6*,1,3,0,5,10*
O=S(=O)(Cc1noc(-c2ccccc2Cl)n1)c1ccccn1,44*,0,16*,-2,-6,0,4,9.3*
O=C(CC1Oc2ccccc2NC1=O)NCc1ccccc1 (centres undefined),-6,11,-2,-5,-3,-4,.,.
COCC(=O)NC[C@H]1N[C@H](CO)[C@H]1c1ccc(C2=CCCC2)cc1,-4,.,.,.,.,.,.,.
N#CCn1cnc2sc(-c3ccccc3)cc2c1=O,.,7,9.1*,-4,9,0,11*,1
C=CCN1C(=O)/C(=C2/Sc3ccccc3N2CCCS(=O)(=O)O)SC1=S,5,7,-3,3,1,4,.,.
COc1ccc(C(=O)N/N=C/c2ccc(N3CCOCC3)s2)cc1OC,5,5,8.4*,-3,-6,0,-2,-1
Cc1ccc(-c2cc3c(N=O)c4ccccc4c-3n[nH]2)cc1,.,3,-6,-1,-4,6,.,.
CC(=O)Nc1cc(C)c(S(C)(=O)=O)c(C)c1,.,-1,8.1*,1,2,-7,-2,2
CC(C)c1cc(C(=O)NCc2ccco2)no1,29,-8,9.0*,1,-6,-1,8,7.3*
O=C(N=c1ccn(-c2nc3ccccc3nc2NS(=O)(=O)c2ccccc2)cc1)c1cccs1,.,11,-4,0,-6,19,.,.
COc1ccc(NC(=S)NNC(=O)COc2ccc(Cl)cc2Cl)cc1,.,6,3,-4,-7,-3,.,.
CCOC(=O)C(=O)Nc1ccccc1C(=O)Nc1ccc(OC)cc1,9,15,9.1*,2,12,0,0,1
COc1ccc(C(=O)NC2CC2)cc1OC1CCN(Cc2cc(C)c(C)cc2C)CC1,-4,13,9.1*,103*,20,-13,-1,2
COc1ccccc1N(C(=O)CNC(=O)c1ccco1)C(C(=O)NC1CCCC1)c1ccncc1 (centres undefined),-6,-24,-2,1,.,-4,.,.
O=C(Nc1ccc(F)cc1)c1ccc(COc2ccccc2)cc1,5,8,2,-14,-48,9,.,.
O=C1C2C3CCC(O3)C2C(=O)N1c1nccs1 (centres undefined),-3,-22,9.5*,0,2,-1,0,0
C[C@H](CO)N1C[C@H](C)[C@H](CN(C)Cc2ccccc2)Oc2ncc(C#CCN(C)C)cc2C1=O,2,.,.,.,.,.,.,.
O=C(Nc1nc2ccccc2s1)C1CCCO1 (centres undefined),9,-10,11*,-2,4,-2,11*,9.8*
CN(C)C(=O)C[C@H]1CC[C@H]2[C@@H](COC[C@H](O)CN2C(=O)c2ccncc2)O1,-1,.,.,.,.,.,.,.
C[C@H](NC(=O)[C@@H]1[C@@H](CO)[C@@H]2Cn3c(cccc3=O)[C@@H]2N1C(=O)C1CC1)c1ccccc1,2,.,.,.,.,.,.,.
Oc1ccc(Cl)cc1CNc1cnc2ccccc2c1,0,17,0,-6,7,-2,.,.
N/C(=N\OC(=O)c1cccc(Br)c1)c1ccncc1,0,46*,8.0*,-3,-4,-9,7,7.4*
CN1CCN(c2ccc(-c3cccc(NC(=O)COc4ccccc4)c3)nn2)CC1,-5,-1,8.4*,-2,-14,-2,6,12*
SMILES,esBAF inh,SKN-1 block,SMARCA2 activ,NR3A LBD binder,Vif imaging,NadD inh,SMARCA2 conf,GAL4-VP16 Luc
Nc1cc2c3c(cccc3c1)C(=O)N(CCN1CCCC1)C2=O,-14,12,20*,0,22,6,30*,3
O=C(CSc1nccn1Cc1ccccc1)Nc1ccccc1,15,9,-3,-2,9,1,.,.
CC1C/C(=N/NC(=O)c2cccc(F)c2)c2ccc(O)cc2C1 (centres undefined),13,3,9.2*,0,13,-6,-3,0
CO[C@@H]1CN(C)C(=O)c2cc(NS(=O)(=O)CC(F)(F)F)ccc2OC[C@H](C)N(CC2CCCCC2)C[C@H]1C,-2,.,.,.,.,.,.,.
COc1ccc(-c2cnc3c(NC=O)cc(-c4ccc(S(C)(=O)=O)cc4)cn23)cc1OC,-4,3,11*,.,.,-1,11*,4
CC(C)c1ccc(/C=N/NC(=O)CC(=O)NC2CCCCC2)cc1,-1,5,8.4*,-2,14,1,0,1
Cc1noc(C)c1NC(=O)N(C)C[C@H]1OCCCC[C@H](C)Oc2ccc(NS(C)(=O)=O)cc2C(=O)N([C@@H](C)CO)C[C@H]1C,-7,.,.,.,.,.,.,.
CCOC(=O)[C@]12CCCC=C1N(Cc1ccco1)C(=O)[C@H](CC(=O)NCCc1ccccc1OC)C2,.,-12,8.3*,.,.,2,0,0
CCCN(CCC)Cc1c(C(=O)N/N=C/C(C)=C\c2ccccc2)nnn1-c1nonc1N,.,8,2,1,-1,10,.,.
COc1ccc(S(=O)(=O)N(C)C[C@H]2Oc3ccc(NC(=O)CCN4CCOCC4)cc3CC(=O)N([C@@H](C)CO)C[C@@H]2C)cc1,-2,.,.,.,.,.,.,.
COc1ccc(-c2cc(NC=O)c3ncc(-c4ccc(OC)c(OC)c4)n3c2)c(OC)c1,-25,1,11*,.,.,1,17*,11*
O=C(NCCCN1CCC(Cc2ccccc2)CC1)c1ccc2nc(N3CCOCC3)sc2c1,.,0,4,-1,2,-9,.,.
CO[C@H]1CN(C)C(=O)c2cc(NC(=O)C3CCCC3)ccc2OC[C@H](C)N(S(C)(=O)=O)C[C@H]1C,-3,.,.,.,.,.,.,.
O=C(NCC[C@@H]1CC[C@@H](NS(=O)(=O)Cc2ccccc2)[C@@H](CO)O1)C1CCCC1,-1,.,.,.,.,.,.,.
O=c1nccc(N/N=C/c2ccccc2)[nH]1,8,9,8.2*,-1,3,-3,6,4

# Compound activity as filed in PubChem.
